TGFb inhibitor: TGF-b pathway inhibition; HepG2 CAGA-GFP TGF-b/SMAD3 reporter, GFP fluorescence, 18 h; TGF-beta stimulated, 500 pg/mL final; Potency, µM (titrated, usually from 46.1 µM), actives largely listed as inhibitors; hit rate 1.2% among 410,000; AID 588855; note: nearly all actives have a fitted effect of over 65% in size
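Per well, imaged GFP fluorescence of HEPG2 CAGA-GFP cells gives the signal; cells get compound, then TGF-beta (500 pg/mL final), 18 h at 37 degrees C; %Activity versus -TGF-beta and +DMSO controls.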
HepG2 viability: HepG2 cytotoxicity, counter-screen for TGF-b inhibitors. HepG2 CAGA-GFP viability, ATP luminescence, 18 h. Potency, µM (titrated, usually from 46.1 µM), usual class: cytotoxic. hit rate 0.76% among 410,000
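CellTiter-Glo luminescence gave cytotoxicity after 18 hours at 37 degrees C. The cells were HepG2 CAGA-GFP in 1% FBS DMEM, stimulated with 500 pg/mL TGF-beta after compound addition. %Activity was normalised to no-cell wells (complete cell-killing) and DMSO (no toxicity), and curves were fitted and classified.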
HT1080-NT tox: kills 2HG-producing HT-1080-NT fibrosarcoma cells; HT-1080-NT fibrosarcoma viability, CellTiter-Glo ATP luminescence, 48 h; Potency, µM (top dose mostly 46.1 µM), hits mostly cytotoxic; hit rate 1.6% among 360,000; AID 686970;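 note: NT is the 2HG producing partner of a matched IDH1 knockdown line; nearly all actives have a fitted effect of over 55% in size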
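Fibrosarcoma NT cells, 750 per well in 5% FBS RPMI, were exposed to compound for 48 hours. Viability: CellTiter-Glo luminescence.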
HT1080 IDH1KD tx: HT-1080 IDH1 knockdown cell toxicity (counter line). hit rate 2% among 360,000. Potency, µM (series often up to 46.1 µM), hits mostly cytotoxic. AID 686971. HT-1080 IDH1 knockdown viability, ATP luminescence, 48 h
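IDH1KD HT-1080 cells, 750/well, RPMI + 5% FBS; compound pinned after 2 h settling; 48 h, 37 °C; CellTiter-Glo luminescence; % activity normalised to DMSO and no-cell wells; curves fitted, classed by r2 and efficacy.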
KB-3-1 cytotox: kills parental KB-3-1 adenocarcinoma cells; KB-3-1 viability, CellTiter-Glo ATP luminescence, 72 h; Potency, µM (highest dose often 46.1 µM), usual class: cytotoxic; hit rate 1.4% among 400,000; note: nearly all actives have a fitted effect of over 60% in size
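Luminescent ATP read-out (CellTiter-Glo) measures survival of drug-naive KB-3-1 cells after 72 h compound exposure at 37 °C. Titration series was screened from lowest to highest concentration, with DMSO vehicle plates as background controls.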
KB-V1 cytotox: kills drug-selected multidrug resistant KB-V1 cells; KB-V1 MDR cells viability, CellTiter-Glo, 72 h; Potency, µM (doses to about 46.1 µM), hits mostly cytotoxic; hit rate 3.4% among 400,000; note: nearly all actives have a fitted effect of over 60% in size
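Cytotoxicity toward P-gp-expressing KB-V1 cells was determined as loss of CellTiter-Glo luminescence after 72 h at 37 degrees C. Compounds were tested in quantitative HTS format across a concentration range, with curves fitted to normalized data.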
Hits are given with their value; [ ] = dose if it differs, or a comment. In the library only some 6.6% were active in any assay of this set; here they are far more common. Calls come from the whole dose curve; as a rule, active = well fitted curve in the direction sought with a large enough effect; inconclusive = small, poorly fitted or top-dose-only effect, or another doubt; inactive = no such curve, though single readings can be large; an effect the other way counts as inactive or inconclusive.

`COc1ccc(CCNC(=O)CN(c2ccc(C)cc2)S(=O)(=O)c2c(C)noc2C)cc1OC` gave TGFb inhibitor inactive, HepG2 viability inactive, HT1080-NT tox inactive, HT1080 IDH1KD tx inactive, KB-3-1 cytotox inactive and KB-V1 cytotox inactive.
Screening CCNC(=S)N/N=C/c1cc(Br)cc(Br)c1OC returned TGFb inhibitor inactive, HepG2 viability inactive, HT1080-NT tox 4.47µM, HT1080 IDH1KD tx 3.98µM, KB-3-1 cytotox inactive and KB-V1 cytotox inactive.
COCCNC(=O)CSc1cn(CC(=O)N2CCCCCC2)c2ccccc12 was read as TGFb inhibitor inconclusive and HepG2 viability inactive.
COc1ccc(CSc2nc(C)cc(=O)[nH]2)cc1Br was read as TGFb inhibitor inactive, HepG2 viability inactive, HT1080-NT tox inactive, HT1080 IDH1KD tx inactive, KB-3-1 cytotox inactive and KB-V1 cytotox 18.4µM.
Screening COc1ccc(C(=O)c2sc(Nc3cc(Cl)ccc3C)nc2N)cc1OC returned TGFb inhibitor inconclusive, HepG2 viability inactive, KB-3-1 cytotox inactive and KB-V1 cytotox inactive.
`COc1cc(OC)c(C=NNC(=S)NC23CC4CC(CC(C4)C2)C3)c(OC)c1` gave TGFb inhibitor inactive, HepG2 viability inactive, HT1080-NT tox inactive, HT1080 IDH1KD tx inactive, KB-3-1 cytotox inactive and KB-V1 cytotox 5.17µM.
OC(CN(Cc1ccccc1)Cc1ccccc1)c1ccccc1 (configuration not stated) was read as TGFb inhibitor inactive, HepG2 viability inactive, HT1080-NT tox inactive, HT1080 IDH1KD tx inconclusive, KB-3-1 cytotox inactive and KB-V1 cytotox inactive.
`Cc1cnc2ccc(I)cc2c1/C=C/c1ccc(N(C)C)cc1` gave TGFb inhibitor inactive, HepG2 viability inactive, KB-3-1 cytotox 11.6µM and KB-V1 cytotox inconclusive.
Screening COc1ccc(/C=C/C(=O)c2ccc3ccccc3c2O)cc1CN1CCOCC1 returned TGFb inhibitor inactive, HepG2 viability inactive, HT1080-NT tox inactive, HT1080 IDH1KD tx inactive, KB-3-1 cytotox inactive and KB-V1 cytotox inactive.
For COc1ccc(/C=C/C(=O)c2ccccc2O)cc1CN1CCOCC1 the results were TGFb inhibitor inactive, HepG2 viability inactive, HT1080-NT tox inconclusive, HT1080 IDH1KD tx inconclusive, KB-3-1 cytotox inconclusive and KB-V1 cytotox inactive.
Screening CCc1cccc(NC(=O)Cn2cc(C=O)c3ccccc32)c1 returned TGFb inhibitor inconclusive, HepG2 viability inactive, HT1080-NT tox inconclusive, HT1080 IDH1KD tx 16.4µM, KB-3-1 cytotox inconclusive and KB-V1 cytotox 20.6µM.
COc1ccc(Nc2nnc(-c3ccc(C)c(S(=O)(=O)NCc4nc5ccccc5[nH]4)c3)c3ccccc23)cc1 was read as TGFb inhibitor 7.94µM, HepG2 viability inactive, KB-3-1 cytotox inconclusive and KB-V1 cytotox inactive.
Screening Cc1ccc(S(=O)(=O)NC2c3cccc4cccc(c34)C2Sc2nc(C)cc(C)n2)cc1 (configuration not stated) returned TGFb inhibitor inactive, HepG2 viability inactive, HT1080-NT tox inactive, HT1080 IDH1KD tx inactive, KB-3-1 cytotox inactive and KB-V1 cytotox 5.2µM.
For Cc1cc(C(=O)NCc2ccco2)c2ccccc2n1 the results were TGFb inhibitor inactive, HepG2 viability inactive, HT1080-NT tox inactive, HT1080 IDH1KD tx inactive, KB-3-1 cytotox inactive and KB-V1 cytotox inactive.
CC(C)Cn1c(N)c(C(=O)COC(=O)c2ccc(Cl)cc2)c(=O)n(C)c1=O was read as TGFb inhibitor inactive, HepG2 viability inactive, HT1080-NT tox inconclusive, HT1080 IDH1KD tx inactive, KB-3-1 cytotox inactive and KB-V1 cytotox inactive.
Screening C[C@H](CO)N1C[C@H](C)[C@@H](CN(C)Cc2ccccc2C(=O)O)OCc2cnnn2CCCC1=O returned TGFb inhibitor inactive, HepG2 viability inactive, HT1080-NT tox inactive, HT1080 IDH1KD tx inactive, KB-3-1 cytotox inactive and KB-V1 cytotox inactive.
CCc1nnc(NC(=O)C2CCN(c3nccc(C)n3)CC2)s1 was read as TGFb inhibitor inactive, HepG2 viability inactive, HT1080-NT tox inactive, HT1080 IDH1KD tx inactive, KB-3-1 cytotox inactive and KB-V1 cytotox 16µM.
`CCCCCCCn1c2c(c(=N)c3ccccc31)CCC2` gave TGFb inhibitor inconclusive, HepG2 viability inactive, HT1080-NT tox inconclusive, HT1080 IDH1KD tx 11.6µM, KB-3-1 cytotox inconclusive and KB-V1 cytotox inconclusive.
Cn1c(CCNC(=O)c2ccco2)nc2cc(NC(=O)c3ccco3)ccc21 was read as TGFb inhibitor inactive, HepG2 viability inactive, HT1080-NT tox inactive, HT1080 IDH1KD tx inactive, KB-3-1 cytotox inactive and KB-V1 cytotox inactive.
Screening COc1ccc(CNC(=O)C(CCSC)NS(=O)(=O)c2ccc3c(c2)oc(=O)n3C)cc1 (configuration not stated) returned TGFb inhibitor inactive and HepG2 viability inactive.
`O=C(C[n+]1ccccc1)Nc1ccccc1` gave TGFb inhibitor inactive, HepG2 viability inactive, HT1080-NT tox inactive, HT1080 IDH1KD tx inactive, KB-3-1 cytotox inactive and KB-V1 cytotox inactive.
`Cc1ccc(-c2nnc(Nc3ccc(O)cc3)c3ccccc23)cc1S(=O)(=O)N1CCCCC1` gave TGFb inhibitor 2µM and HepG2 viability inactive.
For CC(C)CC(=O)NCC(c1ccc2c(c1)OCO2)N1CCN(c2ccccc2F)CC1 (configuration not stated) the results were TGFb inhibitor inconclusive, HepG2 viability inactive, KB-3-1 cytotox inactive and KB-V1 cytotox inactive.
CC(=O)c1cccc(NC(=O)CSCc2ccc(Br)cc2)c1 was read as TGFb inhibitor inactive, HepG2 viability inactive, HT1080-NT tox inactive, HT1080 IDH1KD tx inactive, KB-3-1 cytotox inactive and KB-V1 cytotox 18.4µM.
`CCOc1cc(N2CCOCC2)c(OCC)cc1NS(=O)(=O)c1ccc(Cl)s1` gave TGFb inhibitor inactive, HepG2 viability inactive, HT1080-NT tox inconclusive, HT1080 IDH1KD tx 4.1µM, KB-3-1 cytotox 6.5µM and KB-V1 cytotox 5.2µM.
For Cn1c(-c2ccccc2)cc2c3no[n+]([O-])c3ccc21 the results were TGFb inhibitor inconclusive, HepG2 viability inactive, HT1080-NT tox 2.31µM, HT1080 IDH1KD tx 4.11µM, KB-3-1 cytotox 3.66µM and KB-V1 cytotox inconclusive.
